Compounds with a hit are over-represented: about 12% of the library has one in this group of screens.
HP1b binding inh: inhibitors of HP1-beta chromodomain binding to methylated histone tails; Potency, µM (doses to about 114 µM), most hits filed as inhibitors; 0.56% of 390,000 active; AlphaScreen HP1-beta / biotin-H3K9me3 peptide binding; P83916; also: nearly all actives have a fitted effect of over 70% in size
Target sequence (P83916 whole entry, looked up): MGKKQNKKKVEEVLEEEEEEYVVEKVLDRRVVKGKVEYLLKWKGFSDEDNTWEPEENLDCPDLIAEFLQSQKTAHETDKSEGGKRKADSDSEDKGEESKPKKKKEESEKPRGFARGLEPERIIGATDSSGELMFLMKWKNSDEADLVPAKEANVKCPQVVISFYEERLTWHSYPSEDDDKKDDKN
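Compound inhibition of the preformed complex between 50 nM HP1-beta and 50 nM biotinylated H3K9me3 peptide was read by AlphaScreen. Buffer was PBS pH 7.4 with 0.01% Tween-20. Incubations ran 30 min at room temperature, with 10 ug/mL donor/acceptor beads.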
PLK1 PBD block: blocks phosphopeptide binding to human PLK1 polo-box domain; P53350; Plk1 PBD binding of FITC phosphopeptide, fluorescence polarization; Potency, µM, hits mostly inhibitors; 2.8% of 360,000 active; AID 720504; also: series mostly up to about 57 µM; nearly all actives have a fitted effect of over 65% in size
Target sequence (P53350 whole entry, looked up, the tested form may be a part): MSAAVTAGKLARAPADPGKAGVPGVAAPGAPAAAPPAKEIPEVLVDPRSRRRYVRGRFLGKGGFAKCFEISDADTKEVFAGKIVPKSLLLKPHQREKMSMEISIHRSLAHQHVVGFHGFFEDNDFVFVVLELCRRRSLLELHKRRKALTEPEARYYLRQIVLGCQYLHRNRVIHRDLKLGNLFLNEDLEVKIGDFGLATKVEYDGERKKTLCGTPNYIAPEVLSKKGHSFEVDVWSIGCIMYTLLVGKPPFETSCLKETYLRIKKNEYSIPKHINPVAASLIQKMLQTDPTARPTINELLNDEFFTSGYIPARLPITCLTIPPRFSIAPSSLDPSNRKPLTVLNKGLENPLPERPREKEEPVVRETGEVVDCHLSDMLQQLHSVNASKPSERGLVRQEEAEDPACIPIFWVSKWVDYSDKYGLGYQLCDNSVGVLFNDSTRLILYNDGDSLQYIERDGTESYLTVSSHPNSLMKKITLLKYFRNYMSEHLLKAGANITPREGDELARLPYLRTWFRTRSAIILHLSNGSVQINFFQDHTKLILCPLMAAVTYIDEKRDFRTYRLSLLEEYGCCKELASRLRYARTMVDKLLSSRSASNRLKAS
Sfp PPTase inh: Sfp phosphopantetheinyl transferase inhibition; Biochemical Sfp PPTase activity, qHTS; Potency, µM, actives largely listed as inhibitors; 3.5% of 310,000 active; Q9F4F7;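 also: the enzyme is Sfp with the accession as filed and its product quenches rhodamine fluorescence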
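Reaction rates are the 30-min fluorescence difference (ex 525, em 598 nm) in wells containing 15 nM Sfp, 5 uM rhodamine-CoA and 12.5 uM BHQ-2-YbbR at pH 7.6 with 10 mM MgCl2.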
G9a block: blocks human histone lysine methyltransferase G9a; Q96KQ7; G9a H3K9 monomethylation, AlphaScreen, 2 h; Potency, µM (doses to about 102 µM), usual class: inhibitors; 8.8% of 350,000 active; also: nearly all actives have a fitted effect of over 75% in size
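G9a (20 nM) preincubated 15 min RT with compounds, then 500 nM biotinylated H3K9 peptide and 20 uM SAM added; 2 h RT reaction. Monomethyl-H3K9 product detected by AlphaScreen with anti-H3K9me1 antibody, streptavidin donor and anti-rabbit IgG acceptor beads.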
JMJD2A Tudor inh: blocks the human JMJD2A Tudor domain. O75164. AlphaScreen JMJD2A-Tudor / H3K4me3 peptide binding. Potency, µM (doses to about 114 µM), hits mostly inhibitors. 4.4% of 390,000 active. AID 504339; also: nearly all actives have a fitted effect of over 50% in size
BAZ2B inh: blocks human BAZ2B. Potency, µM (highest dose often 114 µM), most hits filed as inhibitors. 4.4% of 360,000 active. AlphaScreen BAZ2B-H3K14Ac peptide displacement. Q9UIF8; also: nearly all actives have a fitted effect of over 60% in size
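Inhibition is scored as reduced AlphaScreen emission. The BAZ2B/b-H3(5-23)K14Ac complex (50 nM each) in PBS pH 7.4, 0.01% Tween-20 meets compound (up to 110 uM) for 30 min at RT before bead addition.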
Large screens that a line does not name were inactive. Calls follow the shape of the dose curve; as a rule, active = well fitted curve in the direction sought with a large enough effect; inconclusive = small, poorly fitted or top-dose-only effect, or another doubt; inactive = no such curve, though single readings can be large; an effect the other way counts as inactive or inconclusive.

COc1ccc(C(=O)Nc2cc(C(F)(F)F)ccc2-n2cncn2)cc1	none
COC(=O)c1ccc(C2C(C(=O)c3cc4ccccc4o3)=C(O)C(=O)N2CCN2CCOCC2)cc1 (stereo not given)	G9a block inconclusive
COc1ccc(C2C(C(=O)c3ccco3)=C(O)C(=O)N2CC2CCCO2)cc1 (stereo not given)	G9a block inconclusive
O=C(Nc1ccc(F)cc1)N1CCc2ccccc2C1	PLK1 PBD block 21µM, JMJD2A Tudor inh inconclusive (no result: G9a block)
O=C(CCc1cn(Cc2ccc(F)cc2)c2ccccc12)NCCc1ccc(Cl)cc1	none (no result: PLK1 PBD block, Sfp PPTase inh)
CC(=O)OCCc1c(C)nc2nc[nH]n2c1=O	PLK1 PBD block inconclusive, G9a block 50µM
Cc1cc(C)cc(NC(=O)c2cccc(N3CCCS3(=O)=O)c2)c1	none (no result: PLK1 PBD block, Sfp PPTase inh)
CCSc1nnc(CCNC(=O)OC(C)(C)C)o1	none
Cc1cc(C)c(C)c(OCC(=O)Nc2ccc(S(=O)(=O)Nc3nc(C)cc(C)n3)cc2)c1	G9a block 14µM (no result: PLK1 PBD block, Sfp PPTase inh)
Cc1ccccc1C(=O)NNC1=NCCC1	G9a block 2µM, JMJD2A Tudor inh 1.6µM, BAZ2B inh inconclusive
O=C(O)CCNc1ccc2c(c1)OCCO2	Sfp PPTase inh 50.1µM, G9a block inconclusive, JMJD2A Tudor inh 44.7µM
Cc1cnc(NC2=NCCC2)s1	G9a block 11µM, JMJD2A Tudor inh inconclusive
COc1ccc(/C=N/NS(=O)(=O)c2ccc(C)cc2)cc1OC(=O)c1ccccc1	BAZ2B inh 79µM
C=CCn1c(Cc2cccs2)nnc1SCC(=O)c1cccc(Br)c1	PLK1 PBD block inconclusive, G9a block 32µM
COc1ccccc1NC(=O)C1=C(C)NC2=C(C(=O)CC(c3ccc(OC)c(OC)c3)C2)C1c1coc2ccccc2c1=O (stereo not given)	G9a block 45µM
C/C(=N\Nc1cccc2cccnc12)c1ccccc1O	none
CCOC(=O)C1(C)CCCN1C(=O)c1ccc(N(C)C)cc1 (stereo not given)	none (no result: HP1b binding inh, Sfp PPTase inh, G9a block, JMJD2A Tudor inh, BAZ2B inh)
Cc1ccc(-n2c(Cc3cccc4ccccc34)n[nH]c2=S)c(C)c1	G9a block inconclusive
Cn1c2cc(Br)sc2c2cnn(Cc3ccccc3F)c(=O)c21	none (no result: HP1b binding inh, PLK1 PBD block, Sfp PPTase inh, G9a block, BAZ2B inh)
COc1ccc(OC)c(/C=C2\SC(=S)N(NS(=O)(=O)c3ccc(C)cc3)C2=O)c1	HP1b binding inh inconclusive, PLK1 PBD block 26.7µM, JMJD2A Tudor inh 50.1µM, BAZ2B inh inconclusive
COc1cc2[nH]c(=S)nc(NCc3ccccn3)c2cc1OC	G9a block 50.1µM
O=C1OCC(CO)(CO)N=C1NNc1ccccc1Cl	G9a block 5.6µM, JMJD2A Tudor inh inconclusive
Cc1cccc(-n2cc(C(=O)O)c(=O)cc2C)c1	G9a block 22µM, JMJD2A Tudor inh 45µM
C=CCn1c(=O)/c(=C/c2ccc(C)o2)s/c1=C(/C#N)C(=O)c1ccccc1	HP1b binding inh inconclusive, PLK1 PBD block inconclusive, Sfp PPTase inh inconclusive, G9a block inconclusive, BAZ2B inh 11µM
Cc1[nH]n(-c2ccccc2)c(=O)c1/C=N/NC(=O)C(C)C	JMJD2A Tudor inh 79µM, BAZ2B inh 32µM
CCOC(=O)c1[nH]c(C)c(C(=O)N(CC)CC)c1C	G9a block 79µM
CCCn1c(N)c(N(CCOC)C(=O)c2ccc([N+](=O)[O-])cc2Cl)c(=O)[nH]c1=O	G9a block 50µM
COc1cccc(-n2c(COc3ccc(C)cc3)nnc2SCC(N)=O)c1	G9a block inconclusive, BAZ2B inh inconclusive
COc1ccc(N2CCN(C(CNC(=O)C(=O)NCC(OC)OC)c3ccco3)CC2)cc1 (stereo not given)	none
Cc1ccc(CNC(=O)CCn2cc(-c3ccc(F)cc3)nc2-c2ccncc2)cc1	none (no result: Sfp PPTase inh)
Cc1nnc(N/N=C/c2cc(C)n(-c3ccc(F)cc3)c2C)n1N	Sfp PPTase inh 45µM, G9a block inconclusive, BAZ2B inh 50µM
CCC[C@H]1C[C@H](C(=O)NC(C(C)Cl)C2O[C@@H](SC)C(OP(=O)(O)O)[C@@H](O)[C@@H]2O)N(C)C1 (stereo not given in full)	none (no result: HP1b binding inh, PLK1 PBD block, G9a block, JMJD2A Tudor inh, BAZ2B inh)
COc1ccc(C(CNS(=O)(=O)c2ccccc2)N2CCN(C)CC2)cc1 (stereo not given)	none (no result: Sfp PPTase inh)
CCOC(=O)C1CCN(C2=C(NS(=O)(=O)c3ccc(Br)cc3)C(=O)c3ccccc3C2=O)CC1	HP1b binding inh 7.1µM, PLK1 PBD block inconclusive, G9a block 8.9µM, JMJD2A Tudor inh 7.9µM, BAZ2B inh 5.6µM
CCN(CC)S(=O)(=O)c1cccc(-c2n[nH]c(=S)n2Cc2ccccc2)c1	G9a block 0.89µM, JMJD2A Tudor inh inconclusive
Cc1ccc(-n2c(-c3ccncc3)n[nH]c2=S)cc1C	Sfp PPTase inh 44.7µM, G9a block 5.01µM, JMJD2A Tudor inh 5.01µM
O=C(c1ccc([N+](=O)[O-])cc1)N1CCC(Cc2ccccc2)CC1	PLK1 PBD block inconclusive, JMJD2A Tudor inh inconclusive, BAZ2B inh inconclusive
Cc1ccc(S(=O)(=O)N2CCOCC2)cc1NC(=O)CSc1ccccn1	PLK1 PBD block 29.9µM, G9a block inconclusive
Cc1ccc2sc(N(CCN(C)C)C(=O)c3ccc4ccccc4c3)nc2c1C	Sfp PPTase inh inconclusive, JMJD2A Tudor inh inconclusive, BAZ2B inh inconclusive (no result: G9a block)
Cc1cccc(C(=O)NC2(C(F)(F)F)N=C(c3ccccc3)N(C3CCCCC3)C2=O)c1 (stereo not given)	none (no result: PLK1 PBD block, Sfp PPTase inh)
CCOC(=O)c1c(NC(=O)C(C)Oc2ccc(Cl)c(C)c2)sc2c1CCCC2 (stereo not given)	G9a block 3.2µM (no result: PLK1 PBD block, Sfp PPTase inh)
O=S(=O)(Nc1ncnc2sc3c(c12)CCC3)c1ccc(Cl)s1	PLK1 PBD block inconclusive, G9a block 10µM, BAZ2B inh inconclusive
COC(=O)NC(/C(C(=O)OC)=C(\C)NCc1ccccc1)c1ccc2ccccc2c1 (stereo not given)	none (no result: HP1b binding inh, PLK1 PBD block, G9a block, JMJD2A Tudor inh, BAZ2B inh)
CCCCCCNC(=O)N[C@@H](C(=O)NCCC[C@H]1CN2C(=NC[C@@H]2Cc2ccccc2)N1CCc1cccc(OC)c1)C(C)C	HP1b binding inh inconclusive, PLK1 PBD block 1.5µM, Sfp PPTase inh 3.5µM, G9a block inconclusive, JMJD2A Tudor inh 5µM, BAZ2B inh 25µM
NC1=NN=C(c2ccc3c(c2)OCCO3)CS1	Sfp PPTase inh 79µM, G9a block inconclusive
COc1ccc(COc2ccsc2C(=O)Nc2ccc(Cl)c(Cl)c2)cc1	Sfp PPTase inh 56µM
O=C(O)c1ccc(N/N=C/c2ccc(-c3ccc(Cl)cc3Cl)o2)cc1	PLK1 PBD block 23.8µM, G9a block inconclusive, BAZ2B inh inconclusive
CCC(C(=O)NC1CCCC1)n1c(-c2ccnc3ccccc23)nc2ccccc21 (stereo not given)	none (no result: HP1b binding inh, Sfp PPTase inh, G9a block, JMJD2A Tudor inh, BAZ2B inh)
CC(C)c1ccc(NC(=O)c2ccc(F)c(S(=O)(=O)N3CCc4ccccc4C3)c2)cc1	none (no result: PLK1 PBD block, Sfp PPTase inh)
COc1ccc(NC(=O)c2csnn2)cc1	G9a block inconclusive (no result: PLK1 PBD block, Sfp PPTase inh)
Cc1ccc(CNC(=O)c2cc3c(=O)n(C)c4ccccc4c3n2C)o1	Sfp PPTase inh 56µM, G9a block inconclusive
Cc1cccc(-c2nn(-c3ccccc3)cc2CNCCO)c1	HP1b binding inh inconclusive, JMJD2A Tudor inh 10µM (no result: PLK1 PBD block, Sfp PPTase inh, G9a block, BAZ2B inh)
CCOc1ccc(S(=O)(=O)N2CCC(C(=O)N3CCN(c4ccccc4F)CC3)CC2)cc1C	none (no result: G9a block)
Cc1cc(C)n2nc(C(=O)Nc3ccc(N4CCOCC4)cc3)nc2n1	G9a block 10µM
Cc1ccc(-n2cc(CNCCCn3cccn3)c(-c3cccc(C)c3)n2)cc1	none
CCN1CCN(c2nc3sc4c(c3c(=O)n2-c2ccc(OC)cc2)CCCCC4)CC1	G9a block inconclusive, JMJD2A Tudor inh inconclusive, BAZ2B inh inconclusive
CC(C)OC(=O)c1c(-c2ccccc2)c(-c2ccccc2)nn(C)c1=O	G9a block inconclusive (no result: PLK1 PBD block, Sfp PPTase inh)

Assay outcomes from PubChem.
